Drawing on PubChem BioAssay, this text covers composite z-score and z-score for five compounds.

For assay [1], the system named is Plasmodium falciparum Sir2 (PF13_0152, Sir2A). Nature of the assay: Plasmodium falciparum Sir2A binding compounds – biochemical, small-molecule microarray, 635 nm fluorescence, primary screen (AID 1098).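 Note: score merges spot fluorescence intensity with its signal-to-noise ratio.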 The following applies: fluorescence 635 nm, higher = more signal.
The nature of assay [2]: probe aDKK1 binding to arrayed compounds – biochemical, biotinylated probe, 635/667 nm fluorescence, primary screen (AID 1099).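 Note: score merges 667nm spot fluorescence with signal to noise across triplicate slides.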 The following applies: small-molecule microarray, higher = more signal.
Assay [3] can be described thus: probe aCHRDL2 binding to arrayed compounds – biochemical, biotinylated probe, 635/667 nm fluorescence, primary screen (AID 1100). As to conditions: small-molecule microarray, higher = more signal.
Assay [4] is described as follows: change in splice reporter luminescence, either direction, cell-based, HEK293, spliceosome inhibition project, primary screen (AID 1101).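 Note: HEK293 cells carrying a splicing-competent luciferase reporter gene; test concentration not given here.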 The following applies: HEK293 splicing luciferase reporter, 24 h, higher = more signal, called active from +8 up or from −8 down. A general note: In a reporter assay the amount or activity of a reporter protein is the signal.
Assay [5] addresses Fibroblast growth factor 10 (Homo sapiens) (UniProt O15520). Nature of the assay: compounds binding fibroblast growth factor 10 – biochemical, small-molecule microarray, 635 nm fluorescence, primary screen (AID 1102). As to conditions: FGF10 binding, fluorescence 635 nm, higher = more signal.
The test system of assay [6] is glycogen synthase kinase-3 (GSK3A per assay name; protocol says GSK3B). Nature of the assay: compounds binding glycogen synthase kinase-3 – biochemical, small-molecule microarray, 635 nm fluorescence, GSK3A, primary screen (AID 1103). Note: the record names both GSK3A and GSK3B. The following applies: fluorescence 635 nm, higher = more signal.
Assay [7] concerns the target Epidermal growth factor receptor (Homo sapiens) (UniProt P00533). Nature of the assay: compounds binding epidermal growth factor receptor – biochemical, small-molecule microarray, 635 nm fluorescence, primary screen (AID 1104).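 Note: score merges 667 nm emission intensity with spot signal to noise over triplicate slides.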 As to conditions: EGFR binding, higher = more signal.
For assay [8], the target named is Follistatin-related protein 3 (Homo sapiens) (UniProt O95633). Nature of the assay: compounds binding follistatin-related protein 3 – biochemical, small-molecule microarray, 635 nm fluorescence, primary screen (AID 1105).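 Note: score merges emission near 667 nm and signal to noise per printed spot across three slides.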 As to conditions: FSTL3 binding, higher = more signal.
Sequence of Follistatin-related protein 3 (Homo sapiens) (O95633 whole entry, looked up): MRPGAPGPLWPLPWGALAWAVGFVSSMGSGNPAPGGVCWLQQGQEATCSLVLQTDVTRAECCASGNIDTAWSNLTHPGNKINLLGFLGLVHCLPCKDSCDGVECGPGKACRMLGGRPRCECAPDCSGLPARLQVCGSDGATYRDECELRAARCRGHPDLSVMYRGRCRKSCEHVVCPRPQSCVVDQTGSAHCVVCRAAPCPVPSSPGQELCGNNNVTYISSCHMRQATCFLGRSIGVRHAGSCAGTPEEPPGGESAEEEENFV
The target in assay [9] is Dickkopf-related protein 1 (Homo sapiens) (UniProt O94907). Nature of the assay: small molecules binding DKK1 protein – biochemical, small-molecule microarray, 635 nm fluorescence scan, primary screen (AID 1106).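 Note: score merges emission near 667 nm with signal to noise over three replicate slides.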 The following applies: higher = more signal.
Sequence of Dickkopf-related protein 1 (Homo sapiens) (O94907 whole entry, looked up): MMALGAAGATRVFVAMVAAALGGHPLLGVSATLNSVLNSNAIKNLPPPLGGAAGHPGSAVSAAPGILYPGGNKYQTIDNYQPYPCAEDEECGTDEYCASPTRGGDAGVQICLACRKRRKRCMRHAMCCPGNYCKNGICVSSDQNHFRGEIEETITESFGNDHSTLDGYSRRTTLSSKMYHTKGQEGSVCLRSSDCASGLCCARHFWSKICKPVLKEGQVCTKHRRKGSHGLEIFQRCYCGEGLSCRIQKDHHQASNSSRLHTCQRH
The subject of assay [10] is Inhibin beta A chain (activin A). Nature of the assay: small molecules binding activin A – biochemical, small-molecule microarray, 635 nm fluorescence scan, primary screen (AID 1107).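 Note: mouse activin A protein probed at 4.33 µg/mL on printed slides; score merges bound-protein fluorescence near 667 nm with spot signal-to-noise.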 As to conditions: INHBA, higher = more signal.
Assay [11] deals with Human papillomavirus type 1a protein E7 (residues 44-93). Description: small molecules binding HPV E7 44-93 – biochemical, small-molecule microarray, residues 44-93, 635 nm fluorescence, primary screen (AID 1108).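 Note: E7 fragment applied at 1 µg/mL in TBST for 1 h at 4 C; score combines spot fluorescence with its signal to noise ratio.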 The following applies: fluorescence 635 nm, higher = more signal.
Assay [12] in a line: hepatitis C replication reporter changes, two-sided – Huh7 cells, luciferase reporter, HCV replication inhibitor project, primary screen (AID 1109).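 Note: huh7 hepatoma cells harbouring a luciferase neomycin HCV replicon reporter; luciferase luminescence as measure of HCV replicon replication; test concentration not given here.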 As to conditions: Huh7 HCV replicon luciferase reporter, 48 h; higher = more signal.
The target of assay [13] is Left-right determination factor 2 (Homo sapiens) (UniProt O00292). Nature of the assay: small molecules binding LEFTY2 protein – biochemical, small-molecule microarray, 635 nm fluorescence scan, primary screen (AID 1110). The following applies: higher = more signal.
Sequence of Left-right determination factor 2 (Homo sapiens) (O00292 whole entry, looked up): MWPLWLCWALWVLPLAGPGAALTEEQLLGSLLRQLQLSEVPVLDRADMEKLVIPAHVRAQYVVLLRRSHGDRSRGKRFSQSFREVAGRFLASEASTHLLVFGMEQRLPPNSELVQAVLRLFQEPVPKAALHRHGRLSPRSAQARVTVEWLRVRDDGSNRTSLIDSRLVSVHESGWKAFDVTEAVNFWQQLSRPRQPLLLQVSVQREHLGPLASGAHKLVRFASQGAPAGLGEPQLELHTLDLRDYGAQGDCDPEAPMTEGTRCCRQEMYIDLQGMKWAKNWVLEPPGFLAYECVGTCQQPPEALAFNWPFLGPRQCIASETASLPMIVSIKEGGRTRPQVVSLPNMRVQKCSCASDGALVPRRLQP
Assay [14] deals with Calmodulin-1 (Homo sapiens) (UniProt P0DP23). Description: small molecules binding calmodulin-1 with EGTA – biochemical, small-molecule microarray, Cy5-labelled CALM1, profiling panel (AID 1111).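 Note: labelled calmodulin applied in Tris saline Tween buffer holding calcium plus EGTA and DTT.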 The following applies: Cy5-CALM1 binding fluorescence, higher = more signal.
Assay [15] shares this target. Nature of the assay: small molecules binding Ca-loaded calmodulin-1 – biochemical, small-molecule microarray, Cy5-labelled CALM1, plus calcium, artefact control for SMM control-protein annotation, profiling panel (AID 1112).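 Note: score merges spot fluorescence with signal to noise from triplicate slides.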 The following applies: Cy5-CALM1 binding fluorescence, higher = more signal.
Assay [16] in a line: probe aWnt5a binding to arrayed compounds – biochemical, biotinylated probe, 635/667 nm fluorescence, primary screen (AID 1113).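 Note: score merges 667 nm fluorescence intensity with signal-to-noise per printed feature.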 As to conditions: small-molecule microarray, higher = more signal.
The nature of assay [17]: probe aShh binding to arrayed compounds – biochemical, biotinylated probe, 635/667 nm fluorescence, primary screen (AID 1114).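 Note: probe is biotin-labelled aShh protein from a stem cell growth factor screen; measures binding of labelled protein to compounds printed on the slide; score merges feature fluorescence at 667 nm with signal-to-noise.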 As to conditions: small-molecule microarray, higher = more signal.
The nature of assay [18]: probe aNog binding to arrayed compounds – biochemical, biotinylated probe, 635/667 nm fluorescence, primary screen (AID 1115).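 Note: probe is biotinylated aNog protein used at 0.15 µg/mL for 1 h at 4 C; z-score combines 667 nm fluorescence of each spot with its signal to noise.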 The following applies: small-molecule microarray, higher = more signal.
Assay [19] has as its target Torsin-1A-interacting protein 1 (Homo sapiens) (UniProt Q5JTV8). Nature of the assay: compound microarray binding of lysate hLAP1 – cell lysate, small-molecule microarray, COS7 lysate, 635/667 nm fluorescence, primary screen (AID 1116). The following applies: 635 nm fluorescence, higher = more signal.
Assay [20] addresses Alpha-bungarotoxin (Bungarus multicinctus) (UniProt P60615). Description: compounds binding labelled alpha-BTX control protein – biochemical, small-molecule microarray, Alexa647 label, 635/667 nm fluorescence, artefact control for SMM control protein annotation, profiling panel (AID 1117). The following applies: alpha-BTX-A647 binding fluorescence, higher = more signal.

SMILES strings stand for the structures. The source made the active and inactive calls.

Sequence of Torsin-1A-interacting protein 1 (Homo sapiens) (Q5JTV8 whole entry, looked up): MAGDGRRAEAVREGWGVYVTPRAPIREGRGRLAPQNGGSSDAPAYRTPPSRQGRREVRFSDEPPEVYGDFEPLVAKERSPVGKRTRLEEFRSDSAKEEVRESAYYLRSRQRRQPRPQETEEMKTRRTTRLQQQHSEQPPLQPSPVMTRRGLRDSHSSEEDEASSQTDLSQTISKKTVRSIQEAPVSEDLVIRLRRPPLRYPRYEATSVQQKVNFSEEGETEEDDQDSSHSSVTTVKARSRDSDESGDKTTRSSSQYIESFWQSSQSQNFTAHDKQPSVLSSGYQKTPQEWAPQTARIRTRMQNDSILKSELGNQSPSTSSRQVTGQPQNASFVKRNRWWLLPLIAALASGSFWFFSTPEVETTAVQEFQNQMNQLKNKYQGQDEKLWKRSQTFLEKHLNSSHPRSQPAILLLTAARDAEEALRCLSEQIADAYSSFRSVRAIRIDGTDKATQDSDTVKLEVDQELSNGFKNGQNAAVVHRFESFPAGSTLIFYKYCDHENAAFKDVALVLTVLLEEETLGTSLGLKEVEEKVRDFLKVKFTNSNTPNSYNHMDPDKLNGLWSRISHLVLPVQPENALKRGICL
Sequence of Epidermal growth factor receptor (Homo sapiens) (P00533 whole entry, looked up): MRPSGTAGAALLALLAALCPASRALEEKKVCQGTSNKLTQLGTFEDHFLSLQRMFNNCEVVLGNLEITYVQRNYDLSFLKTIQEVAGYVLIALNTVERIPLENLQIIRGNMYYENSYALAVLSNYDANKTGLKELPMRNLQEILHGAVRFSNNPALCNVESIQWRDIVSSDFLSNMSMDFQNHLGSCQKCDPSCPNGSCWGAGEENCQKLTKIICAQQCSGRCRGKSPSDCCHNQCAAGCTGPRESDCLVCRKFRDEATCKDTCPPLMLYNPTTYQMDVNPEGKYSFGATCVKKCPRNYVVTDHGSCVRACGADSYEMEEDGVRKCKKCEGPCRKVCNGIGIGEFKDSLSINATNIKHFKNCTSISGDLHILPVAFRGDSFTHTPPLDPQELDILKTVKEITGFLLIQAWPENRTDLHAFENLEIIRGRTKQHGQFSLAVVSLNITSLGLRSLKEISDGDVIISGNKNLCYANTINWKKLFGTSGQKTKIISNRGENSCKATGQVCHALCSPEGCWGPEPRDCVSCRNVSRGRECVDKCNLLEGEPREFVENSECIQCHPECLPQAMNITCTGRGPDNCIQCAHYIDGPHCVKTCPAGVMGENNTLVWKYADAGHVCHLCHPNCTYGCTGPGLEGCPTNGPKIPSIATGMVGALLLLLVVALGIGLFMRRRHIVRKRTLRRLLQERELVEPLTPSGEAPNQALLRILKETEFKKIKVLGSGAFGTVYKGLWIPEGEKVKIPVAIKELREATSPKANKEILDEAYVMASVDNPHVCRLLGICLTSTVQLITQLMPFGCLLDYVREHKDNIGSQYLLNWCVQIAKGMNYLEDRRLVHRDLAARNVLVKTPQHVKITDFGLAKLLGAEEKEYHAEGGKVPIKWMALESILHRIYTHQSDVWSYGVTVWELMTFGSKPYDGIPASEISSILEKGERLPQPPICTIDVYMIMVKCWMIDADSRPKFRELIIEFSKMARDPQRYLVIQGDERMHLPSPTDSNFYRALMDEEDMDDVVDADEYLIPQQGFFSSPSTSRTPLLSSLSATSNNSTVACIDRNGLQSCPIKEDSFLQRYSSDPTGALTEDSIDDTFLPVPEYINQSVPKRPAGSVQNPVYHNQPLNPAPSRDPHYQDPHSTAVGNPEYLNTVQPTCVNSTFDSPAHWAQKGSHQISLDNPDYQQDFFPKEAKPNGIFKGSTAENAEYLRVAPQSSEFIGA
Sequence of Alpha-bungarotoxin (Bungarus multicinctus) (P60615 whole entry, looked up): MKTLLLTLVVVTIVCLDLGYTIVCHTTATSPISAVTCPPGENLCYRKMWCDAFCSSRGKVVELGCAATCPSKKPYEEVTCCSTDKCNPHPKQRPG
Sequence of Fibroblast growth factor 10 (Homo sapiens) (O15520 whole entry, looked up): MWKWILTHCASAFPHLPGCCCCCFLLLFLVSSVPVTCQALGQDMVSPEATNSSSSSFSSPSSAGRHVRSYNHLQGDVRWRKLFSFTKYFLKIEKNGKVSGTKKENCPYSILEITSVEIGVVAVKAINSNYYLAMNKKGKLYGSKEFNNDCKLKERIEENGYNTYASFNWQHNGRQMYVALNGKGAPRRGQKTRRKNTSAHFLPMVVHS

On to `O=C(NCc1ccccc1)[C@@H]1c2ccccc2C(=O)N(Cc2ccccc2Cl)[C@H]1c1ccc(CO)cc1`, for which the composite z-score in assay [1] turned out to be 0.447; in assay [2] it was 1; in assay [3], 1.01; in assay [5], 0.814; in assay [6], 1.32; in assay [7] it was 0.183. The composite z-score was 1.42 in assay [8]; 0.909 in [9]; 0.791 in assay [10]; 1.05 in assay [11]; 0.671 in [13]; -0.23 in [14]. Besides, the composite z-score in assay [15] amounted to 0.0368; in [16], 0.0297; in assay [17] it was 0.123; in assay [18], 0.522; in [19], 1.21; in assay [20] it was 1.67. The z-score is -1.05 (inactive) in [4] and -0.267 in assay [12].
With `COc1ccc(C#Cc2ccc3c(c2)[C@]2(C(=O)N3)[C@H](c3ccc(O)cc3)N3[C@H](c4ccccc4)[C@H](c4ccccc4)OC(=O)[C@H]3[C@@H]2C(N)=O)cc1`, the composite z-score in [1] was 0.348; in [2] it was -0.0576; in [3], 0.698; in assay [5], -0.425; in assay [6], -0.381; in [7], -1.06. Also, the composite z-score was -1.08 in assay [8]; -0.67 in [9]; 0.227 in assay [10]; 0.53 in [11]; -1.07 in assay [13]; 0.0315 in [14]. Besides, the composite z-score was 1.03 in assay [15]; -0.136 in [16]; 0.0735 in assay [17]; 0.482 in assay [18]; -0.203 in assay [19]; 0.997 in assay [20]. The z-score in assay [4] was 6.64 (inactive); in assay [12], -1.68.
Consider `CN(C)CCCC[C@@H]1NC(=O)[C@@H]2C[C@H](C(=O)NCCCCCNC(=O)CS)[C@H](c3cccc(OCCO)c3)N2C1=O`, for which the composite z-score in assay [1] is 1.72; in [2] it was -0.08; in assay [3] it was -0.305; in assay [5] it was 0.551; in [6] it was 0.684; in assay [7], 0.35. For the same compound, the composite z-score in assay [8] was 0.356; in assay [9], 1.08; in assay [10], 0.995; in assay [11], -0.0825; in assay [13], 1; in [14], 0.497. For the same compound, the composite z-score in [15] is 0.843; in assay [16], -0.034; in assay [17] it was 0.213; in assay [18], -0.255; in assay [19], -0.304; in [20], 0.4. For the same compound, the figures for the z-score in assay [4] and in [12] were -3.22 (inactive) and 1.94, respectively.
`C[N+](C)(C)CCCCNC(=O)[C@@H]1C[C@@H]2C(=O)NCC(=O)N2[C@@H]1c1cccc(OCCO)c1`: the composite z-score in assay [1] was 0.594; in assay [2], -0.365; in [3], -0.211; in assay [5], 1.16; in assay [6] it was 0.68; in assay [7], 0.627. The composite z-score in assay [8] was 1.39; in assay [9], 1.72; in assay [10], -0.0907; in [11], 0.299; in assay [13], 1.08; in assay [14] it was -0.189. Further, the composite z-score in assay [15] is -0.131; in [16] it was 0.0519; in [17], 0.0756; in [18], 0.145; in assay [19], 1.66; in assay [20], 1.89. For the same compound, the z-score in [4] was -1.49 (inactive); in [12] it was 0.703.
Take `CCOC(=O)C[C@H]1[C@H](OC(=O)c2ccc(-c3ccccc3)cc2)[C@@H](NC(=O)c2ccccc2)c2cc(OCCCO)ccc2N1C(=O)c1ccccc1`: the composite z-score in [1] was 0.204; in assay [2], 0.462; in assay [3], 0.47; in assay [5], 0.767; in assay [6], 0.66; in [7] it was -0.0664. Further, the composite z-score in assay [8] was 0.235; in [9], -0.188; in assay [10], -0.649; in [11], 1.11; in assay [13], 0.394; in assay [14], 2.04. The composite z-score in [15] was 1.2; in assay [16], -0.0718; in assay [17], 0.275; in assay [18] it was 0.165; in assay [19] it was 0.67; in assay [20], 1.09. For the same compound, the z-score was -2.01 (inactive) in assay [4] and -1.58 in assay [12].
